From the supplement of paper PMC8728848
Shown is part of a subset that was picked to be rich in the strongest signals.

What was measured:
Assay in all cases: glycan array binding signal (z-score within array); higher = stronger binding
Settings in all cases: glycan notation: IUPAC condensed, linker removed
[1] = target: Fuc(a1-2)Gal(b1-3)GlcNAc(b1-3)[Neu5Ac(a2-6)Gal(b1-4)GlcNAc(b1-6)]Gal(b1-4)Glc
Summary of the method: (§1)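 The binding signal is a Z-score computed within each array. Data were drawn from 3228 arrays in the Consortium for Functional Glycomics database, restricted to those with a known protein sequence. Scores were averaged over arrays of the same protein sequence at different concentrations or buffers, and over linkers, and negative values can be taken as non-binding.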

[2] = target: Fuc(a1-2)Gal(b1-3)[Fuc(a1-4)]GlcNAc
Summary of the method: as §1

[3] = target: Fuc(a1-2)Gal(b1-4)GlcNAc(b1-6)GalNAc
Summary of the method: as §1

[4] = target: Fuc(a1-2)Gal(b1-4)GlcNAc6S
Summary of the method: as §1

[5] = target: Fuc(a1-2)[Gal(a1-3)]Gal(b1-3)GalNAc(b1-3)Gal(a1-4)Gal(b1-4)Glc
Summary of the method: as §1

[6] = target: Fuc(a1-2)[Gal(a1-3)]Gal(b1-4)Glc
Summary of the method: as §1

[7] = target: Fuc(a1-2)[Gal(a1-3)]Gal(b1-4)GlcNAc(b1-6)GalNAc
Summary of the method: as §1

[8] = target: Fuc(a1-2)[GalNAc(a1-3)]Gal(b1-3)GalNAc(a1-3)[Fuc(a1-2)]Gal(b1-4)GlcNAc
Summary of the method: as §1

[9] = target: Fuc(a1-2)[GalNAc(a1-3)]Gal(b1-4)[Fuc(a1-3)]GlcNAc(b1-3)GalNAc
Summary of the method: as §1

[10] = target: Fuc(a1-3)[Gal(b1-4)]GlcNAc6S
Summary of the method: as §1

[11] = target: Gal(a1-3)Gal(b1-4)[Fuc(a1-3)]GlcNAc(b1-2)Man(a1-3)[Gal(a1-3)Gal(b1-4)[Fuc(a1-3)]GlcNAc(b1-2)Man(a1-6)]Man(b1-4)GlcNAc(b1-4)GlcNAc
Summary of the method: as §1

[12] = target: Gal(a1-4)Gal(b1-3)GlcNAc(b1-2)Man(a1-3)[Gal(a1-4)Gal(b1-3)GlcNAc(b1-2)Man(a1-6)]Man(b1-4)GlcNAc(b1-4)GlcNAc
Summary of the method: as §1

[13] = target: Gal(a1-4)Gal(b1-4)GlcNAc(b1-2)Man(a1-3)[Gal(a1-4)Gal(b1-4)GlcNAc(b1-2)Man(a1-6)]Man(b1-4)GlcNAc(b1-4)GlcNAc
Summary of the method: as §1

[14] = target: Gal(a1-4)Gal(b1-4)GlcNAc(b1-3)Gal(b1-4)Glc
Summary of the method: as §1

[15] = target: Gal(b1-3)Gal(b1-4)GlcNAc
Summary of the method: as §1

[16] = target: Gal(b1-3)GalNAc
Summary of the method: as §1

[17] = target: Gal(b1-3)GalNAc(a1-3)[Fuc(a1-2)]Gal(b1-4)Glc
Summary of the method: as §1

[18] = target: Gal(b1-3)GalNAc(a1-3)[Fuc(a1-2)]Gal(b1-4)GlcNAc
Summary of the method: as §1

[19] = target: Gal(b1-3)GalNAc(b1-3)Gal
Summary of the method: as §1

[20] = target: Gal(b1-3)GalNAc(b1-3)Gal(a1-4)Gal(b1-4)Glc
Summary of the method: as §1

[21] = target: Gal(b1-3)GalNAc(b1-4)Gal(b1-4)Glc
Summary of the method: as §1

[22] = target: Gal(b1-3)GalNAc(b1-4)[Neu5Ac(a2-3)]Gal(b1-4)Glc
Summary of the method: as §1

[23] = target: Gal(b1-3)GlcNAc(b1-3)Gal(b1-4)GlcNAc(b1-3)Gal(b1-4)GlcNAc(b1-2)[Gal(b1-3)GlcNAc(b1-3)Gal(b1-4)GlcNAc(b1-3)Gal(b1-4)GlcNAc(b1-6)]Man(a1-6)[Gal(b1-3)GlcNAc(b1-3)Gal(b1-4)GlcNAc(b1-3)Gal(b1-4)GlcNAc(b1-2)Man(a1-3)]Man(b1-4)GlcNAc(b1-4)[Fuc(a1-6)]GlcNAc
Summary of the method: as §1

[24] = target: Gal(b1-3)[Fuc(a1-4)]GlcNAc(b1-3)Gal(b1-4)[Fuc(a1-3)]GlcNAc
Summary of the method: as §1

[25] = target: Gal(b1-3)[Neu5Ac(a2-6)]GalNAc
Summary of the method: as §1

[26] = target: Gal(b1-4)GlcNAc(b1-2)Man(a1-3)[Gal(b1-4)GlcNAc(b1-2)Man(a1-6)][Gal(b1-4)GlcNAc(b1-4)]Man(b1-4)GlcNAc(b1-4)[Fuc(a1-6)]GlcNAc
Summary of the method: as §1

[27] = target: Gal(b1-4)GlcNAc(b1-2)[Gal(b1-4)GlcNAc(b1-6)]Man(a1-6)[GlcNAc(b1-4)][Gal(b1-4)GlcNAc(b1-2)[Gal(b1-4)GlcNAc(b1-4)]Man(a1-3)]Man(b1-4)GlcNAc(b1-4)[Fuc(a1-6)]GlcNAc
Summary of the method: as §1

[28] = target: Gal(b1-4)GlcNAc(b1-3)Gal(b1-4)Glc
Summary of the method: as §1

[29] = target: Gal(b1-4)GlcNAc(b1-6)[Gal(b1-3)]GalNAc
Summary of the method: as §1

[30] = target: Gal(b1-4)GlcNAc(b1-6)[Gal(b1-4)GlcNAc(b1-3)]GalNAc
Summary of the method: as §1

B1: Epa10 (protein)
chain: MNEKIFRYLTLLFLFELARSLPVEDKLNIKKVFEKRAVDFTPFAHYPRPEGCSSPPNSVSVGLHMNLYNYPYLYVKPSTKGMFTNDTNSDADGETDGDSAGGIEGRAGQCWNPEYQDPNFPRFGYKQYGEFGASDNVNGDISWDHNEFTEGCKPVLAALPPGYNYPDEITFSNFTMVLSGYFKPKTSGVYKFELKADDFILFNFGAKNAFECCNREESIDNFGPYVAYAMWPNQADQELEVYLFEDSYYPLRLFYNNRDYHSKFKIGFYPPGQTTITFDFDGYLFMLDDTGNECRDSIRYRTVCDDKVVDDTTYSTRYSTSMVPGGGSDVITIYYIRMKCEEEDCLGQWDPINNVCYSPDDCADDGGYWNGQMCDQSCKLEGGIVNPDTGDCDKSCIESGGFLDENGNCDTTCRDDGGMLVEGQCDYQCKEAGGILVGDHCDTTCVDSGGKLNEDGTCDHSCRDQGGQLDENGECDTSCKDSGGMLIEGECDTSCKDEGGQLDDNNECINHCKDQGGIIDENGNCDTSCKDSGGKLDESGACDTSCRDDGGIIDENGNCNTTCRDDGGIIVGDHCDTSCRDAGGILIEDHCDTTCRDSGGKLNEDGTCDHSCRDQGGQLDENGKCDYSCKNGGGKLDEDGNCDMSCKENGGKLDENGDCDLSCKEDGGKLDGNGDCDYSCKEEGGVIDESGNCNTTCKDSGGQIIDGECNYGCIEVGGVVIDGECDTSCIDSGGILDGDGNCDRSCIESGGVLEDGACNTTCRDSGGQLNVDGTCDTSCRDDGGMLVEGQCDYQCKEAGGILEDGECVFPPTSSSTSETSSTTDQSSLQSDDSSMESSSTPMDSSTIESSSSEIITSESESESVPIASSSSEVMTSESESESIPILTSSSEIPIASSSSEIPVASSSSEIIIPESESESVPVASSSSEIPIASSSSEIPVASSSSEIPVASSSSEIIIPESESESIPIESTSSEAVSSRSESDSSYPTPTPTTTTITTWPNPIQPTTSNSSPIVSSSTETPGIAESSSRISDLESSRRTSILGDDRTRTRTTITSTITEDGQIITITTTVTGFVPEPTGETEGNGSDDENPENPIENNTDENEFLDPEFTDDIPDDPAGPEDNGNGPVNPEQGNDNDPVNLEDSGNNGAVNPEQAPVNDEDNGGNDPVNPEQDNNNGPANPGQDSTNGSGNSDQIDNNPPTPEENAGDGNSNGNDPADPSRRTSILGDERTRASPGGTSQPTGANGNVNGNSPGANVNGGGTGNSNNNNNNNNNNNNGNAPNGGDGSNGDANQGPSRRTSLLGDERTRAGQAAPTGGSSPDNGIAGDTSNNGGAIVSQQVDDGGAGSPRRTSILGDVRSRTTLNGEVLNFEGSGVRRAVAGNLALPLMMVGLVFNL
In the case of B1, the “glycan array binding signal (z-score)” value [1] is reported as -0.195, the “glycan array binding signal (z-score)” value [2] is reported as -0.222 and the “glycan array binding signal (z-score)” value [3] is reported as -0.172. For the same binder, the “glycan array binding signal (z-score)” value [4] was -0.198, the “glycan array binding signal (z-score)” value [5] was -0.256 and the “glycan array binding signal (z-score)” value [6] was -0.272. The “glycan array binding signal (z-score)” value [7] was -0.16, the “glycan array binding signal (z-score)” value [8] was -0.215 and the “glycan array binding signal (z-score)” value [9] was -0.113. For the same binder, the “glycan array binding signal (z-score)” value [10] was -0.223, the “glycan array binding signal (z-score)” value [11] was 0.134 and the “glycan array binding signal (z-score)” value [12] was 3.35. For the same binder, the “glycan array binding signal (z-score)” value [13] was 1.46, the “glycan array binding signal (z-score)” value [14] was 1.2 and the “glycan array binding signal (z-score)” value [15] was 4.92. The “glycan array binding signal (z-score)” value [16] was 3.84, the “glycan array binding signal (z-score)” value [17] was 3.03 and the “glycan array binding signal (z-score)” value [18] was 3.87. The “glycan array binding signal (z-score)” value [19] was 6.03, the “glycan array binding signal (z-score)” value [20] was 4.11 and the “glycan array binding signal (z-score)” value [21] was 17. The “glycan array binding signal (z-score)” value [22] was 4.18, the “glycan array binding signal (z-score)” value [23] was 0.117 and the “glycan array binding signal (z-score)” value [24] was -0.254. For the same binder, the “glycan array binding signal (z-score)” value [25] was 3.73, the “glycan array binding signal (z-score)” value [26] was -0.267 and the “glycan array binding signal (z-score)” value [27] was 0.014. The “glycan array binding signal (z-score)” value [28] was -0.234, the “glycan array binding signal (z-score)” value [29] was 2.59 and the “glycan array binding signal (z-score)” value [30] was 0.208.
